Results filed as inconclusive are left out. Activity calls are given as the source filed them. The call rests on the fitted dose curve.
Assays:
[1] = Primary qHTS for inhibitors of SARS-S pseudo-typed particle cell entry (AID 1479145); further: nearly all actives have a fitted effect of over 45% in size; further: potency means the concentration at half of the fitted maximal effect; on activity change, negative = inhibition: series mostly up to about 57 µM
[2] = Primary qHTS for Huh7 cytotoxicity: counterscreen for inhibitors of MERS-S pseudotyped particle cell entry (AID 1479147)
[3] = Primary qHTS for inhibitors of MERS-S pseudo-typed particle cell entry (AID 1479149); further: nearly all actives have a fitted effect of over 60% in size; on activity change, negative = inhibition: series mostly up to about 57 µM
[4] = Primary qHTS for Vero E6 cytotoxicity: counterscreen for inhibitors of SARS-S pseudo-typed particle cell entry (AID 1479150)
On the % scale 0 is the no-effect control and ±100 the full control effect.

Oc1ccc(OCc2ccccc2)cc1
inactive: Potency [1] | Potency [2] | Potency [3] | Potency [4]

CCCCC(=O)OCC(=O)[C@H]1[C@H](C)C[C@H]2[C@@H]3C[C@H](F)C4=CC(=O)C=C[C@]4(C)[C@@]3(F)[C@@H](O)C[C@@]21C
inactive: Potency [1] | Potency [2] | Potency [3] | Potency [4]

Nc1ccc(S(N)(=O)=O)cc1
inactive: Potency [1] | Potency [2] | Potency [3] | Potency [4]

COc1ccc(C(=O)CC(=O)c2ccc(C(C)(C)C)cc2)cc1
inactive: Potency [1] | Potency [2] | Potency [3] | Potency [4]

CC(=O)OCC(=O)[C@@]1(O)[C@H](C)C[C@H]2[C@@H]3CCC4=CC(=O)C=C[C@]4(C)[C@@]3(F)[C@@H](O)C[C@@]21C
inactive: Potency [1] | Potency [2] | Potency [3] | Potency [4]

CCOc1ccc(NC(=O)CC(C)O)cc1 (configuration not stated)
inactive: Potency [1] | Potency [2] | Potency [3] | Potency [4]

COc1cc(NS(=O)(=O)c2ccc(N)cc2)nc(C)n1
inactive: Potency [1] | Potency [2] | Potency [3] | Potency [4]

C[C@](N)(Cc1ccc(O)cc1)C(=O)O
inactive: activity change, negative = inhibition [1] -0.396% [at 5.34 µM] | outcome [2] inactive [at 5.34 µM] | outcome [3] inactive [at 5.34 µM] | activity change, negative = cytotoxicity [4] -24.5% [at 5.34 µM]

S=c1nc[nH]c2nc[nH]c12
inactive: Potency [1] | Potency [2] | Potency [3] | Potency [4]

CC(=O)CC(c1ccccc1)c1c(O)c2ccccc2oc1=O (configuration not stated)
inactive: Potency [1] | Potency [2] | Potency [3] | Potency [4]

Cc1cccc(C)c1NC(=O)c1cc(S(N)(=O)=O)c(Cl)cc1O
inactive: Potency [1] | Potency [2] | Potency [3] | Potency [4]

CC[N+](CC)(CCNC(=O)C(=O)NCC[N+](CC)(CC)Cc1ccccc1Cl)Cc1ccccc1Cl
inactive: Potency [1] | Potency [2] | Potency [3] | Potency [4]

COc1c2occc2cc2ccc(=O)oc12
inactive: Potency [1] | Potency [2] | Potency [3] | Potency [4]

C[C@@H](O)[C@H]1C(=O)N2C(C(=O)O)=C(SCCN=CN)C[C@H]12
inactive: Potency [1] | Potency [2] | Potency [3] | Potency [4]

CCCCCCCCCCCCCCCCOP(=O)([O-])OCC[N+](C)(C)C
active: Potency [1] 14.1 µM
inactive: Potency [2] | Potency [3] | Potency [4]

CC(C)Cn1cnc2c(N)nc3ccccc3c21
inactive: Potency [1] | Potency [2] | Potency [3] | Potency [4]

Nc1ccc(C(=O)Oc2ccccc2)c(O)c1
inactive: Potency [1] | Potency [2] | Potency [3] | Potency [4]

CC1(C)O[C@@H]2C[C@H]3[C@@H]4CCC5=CC(=O)C=C[C@]5(C)[C@@]4(F)[C@@H](O)C[C@]3(C)[C@]2(C(=O)CO)O1
inactive: Potency [1] | Potency [2] | Potency [3] | Potency [4]

COCC(=O)Nc1c(I)c(C(=O)NCC(O)CO)c(I)c(C(=O)N(C)CC(O)CO)c1I (configuration not stated)
inactive: Potency [1] | Potency [2] | Potency [3] | Potency [4]

COc1cc2c(Nc3ccc(Br)cc3F)ncnc2cc1OCC1CCN(C)CC1
inactive: Potency [1] | Potency [2] | Potency [3] | Potency [4]

CC(=O)OCC(=O)[C@@]1(OC(C)=O)[C@@H](C)C[C@H]2[C@@H]3C[C@H](F)C4=CC(=O)C=C[C@]4(C)[C@@]3(F)[C@@H](O)C[C@@]21C
inactive: Potency [1] | Potency [2] | Potency [3] | Potency [4]

NCCNCCNCCNCCN
inactive: outcome [1] inactive [at 11.4 µM] | outcome [2] inactive [at 11.4 µM] | outcome [3] inactive [at 11.4 µM] | activity change, negative = cytotoxicity [4] 1.23% [at 11.4 µM]

Cc1cc2cc3c(C)cc(=O)oc3c(C)c2o1
inactive: Potency [1] | Potency [2] | Potency [3] | Potency [4]

Cc1nnc(SCC2=C(C(=O)O)N3C(=O)[C@@H](NC(=O)Cn4cnnn4)[C@H]3SC2)s1
inactive: Potency [1] | Potency [2] | Potency [3] | Potency [4]

c1ccc(-c2nc[nH]c2-c2ccccc2)cc1
inactive: Potency [1] | Potency [2] | Potency [3] | Potency [4]

N[C@@H](Cc1cc(I)c(Oc2ccc(O)c(I)c2)c(I)c1)C(=O)O
inactive: Potency [1] | Potency [2] | Potency [3] | Potency [4]

CCN(CC)C(=O)/C(C#N)=C/c1cc(O)c(O)c([N+](=O)[O-])c1
inactive: Potency [1] | Potency [2] | Potency [3] | Potency [4]

CC(CCc1ccccc1)NCC(O)c1ccc(O)c(C(N)=O)c1 (configuration not stated)
inactive: Potency [1] | Potency [2] | Potency [3] | Potency [4]

CC(C)(C(=O)c1cccnc1)c1cccnc1
inactive: Potency [1] | Potency [2] | Potency [3] | Potency [4]

O=C(O)c1cc(=O)c2c(OCC(O)COc3cccc4oc(C(=O)O)cc(=O)c34)cccc2o1
inactive: Potency [1] | Potency [2] | Potency [3] | Potency [4]

CCCCCCCCCCCCCCCCCC(=O)OCC(O)CO (configuration not stated)
inactive: Potency [1] | Potency [2] | Potency [3] | Potency [4]

C[N+](C)(CCOc1ccccc1)Cc1cccs1
inactive: Potency [1] | Potency [2] | Potency [3] | Potency [4]

CCOC(=O)O[C@]1(C(=O)OCCl)CC[C@H]2[C@@H]3CCC4=CC(=O)C=C[C@]4(C)[C@H]3[C@@H](O)C[C@@]21C
inactive: Potency [1] | Potency [2] | Potency [3] | Potency [4]
